APP transl inh: APP translation inhibition | SH-SY5Y APP 5'UTR-luciferase reporter, luminescence | inhibition, % at 2 µM | 190,000 compounds, 0.82% hits;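 active means inhibition above a set limit, derived from the sample mean plus 3 SD, cut at about 45% in these data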
BaF3 parental: reduces parental Ba/F3 cell viability, JAK2V617F counter-screen; 220,000 compounds, 1.1% hits; CellTiter-Glo ATP luminescence; inhibition, % at 5.6 µM; AID 1486;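 active means inhibition above a per-campaign cutoff, the mean inhibition of all tested compounds plus 3 SD, cut at about 27% in these data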;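 further: 0% = DMSO wells and 100% = JAK Inhibitor I control wells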
IEC-6 cytotox: counter-screen for KLF5 inhibitors: cytotoxicity in IEC-6 cells. 290,000 compounds, 0.78% hits. IEC-6 cytotoxicity, luminescence viability. inhibition, % at 5 µM. AID 1825;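 further: 0% = plate median of test compound wells and 100% = cytotoxic reference compound wells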
KLF5 inhibitor: inhibitors of KLF5 expression; DLD-1 KLF5 promoter-luciferase reporter, luminescence; inhibition, % at 5 µM; 290,000 compounds, 0.23% hits;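 active means inhibition above a per-plate limit of that plate's mean compound inhibition plus 3 SD, cut at about 60% in these data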;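 further: 0% = DMSO wells and 100% = LY294002 at 200 µM; higher means less KLF5 promoter-driven luciferase light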
aSyn 5UTR inh: 5' untranslated region of α-synuclein, MLPCN primary screen; alpha-synuclein 5'UTR reporter, inhibitor activity; inhibition, % (tested at 7.5 µM); 300,000 compounds, 0.82% hits; in the data active means inhibition above about 60%;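 further: H4 neuroglioblastoma cells stably carrying SNCA 5'UTR luciferase fusion; 0% = DMSO wells and 100% = positive control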
Ba/F3 V617F tox: loss of viability in JAK2V617F-driven Ba/F3 cells; Ba/F3 EpoR-JAK2V617F viability, ATP luminescence; inhibition, % at 5.6 µM; 220,000 compounds, 1.1% hits;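 active means inhibition above the campaign mean plus 3 SD over all tested compounds, cut at about 24% in these data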;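 further: cytokine-independent growth of Ba/F3 cells driven by EpoR plus mutant JAK2; 0% = DMSO-treated cells and 100% = JAK inhibitor I control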
BaF3 parental 2: parental Ba/F3 viability inhibition for JAK2V617F counter-screen | shares compounds with Ba/F3 V617F tox | CellTiter-Glo luminescence; cells kept alive by added IL-3 | inhibition, % at 5.6 µM | 580 compounds, 31% hits | AID 1520;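 active means cell growth inhibition above the hit limit set in the earlier mutant JAK2 cell screen, cut at about 27% in these data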;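 further: plate controls were DMSO-treated cells for no effect and JAK Inhibitor I control wells for full effect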
JAK2V617F conf: confirmation: loss of viability in JAK2V617F-dependent Ba/F3 cells; inhibition, % at 5.6 µM; shares compounds with Ba/F3 V617F tox; AID 1521; 580 compounds, 66% hits; Ba/F3 EpoR-JAK2V617F viability, CellTiter-Glo luminescence;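 active means mean inhibition above the hit cutoff derived in the earlier primary screen, cut at about 25% in these data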;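 further: 0% = DMSO-treated cells and 100% = JAK inhibitor I control wells; higher means lower luminescence from reduced cell ATP and viability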
IEC-6 cytotox cf: confirmation of cytotoxic compounds in rat IEC-6 intestinal epithelial cells | shares compounds with IEC-6 cytotox | IEC-6 rat intestinal epithelial viability, luminescence | inhibition, % at 5 µM | 1,900 compounds, 63% hits;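 further: 0% = vehicle and 100% = reference cytotoxic drug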
The depositor's hits bear a star; . = no result shown. The list is not random: actives were taken first. Their share in the collection is about 2.2%. Unless noted, no stated cut-off is given here; in the data, active means inhibition above about 22%; inactive means the rest.

SMILES | APP transl inh | BaF3 parental | IEC-6 cytotox | KLF5 inhibitor | aSyn 5UTR inh | Ba/F3 V617F tox | BaF3 parental 2 | JAK2V617F conf | others
CCc1cc(=O)oc2c(C)c(OC(C)C(=O)NCCCn3ccnc3)ccc12 (centres undefined) | . | . | 13 | -38 | 2 | . | . | .
COC(=O)C1(C)Cc2cc(OC(C)=O)c(OC(C)=O)cc2N1 (centres undefined) | . | 17 | 0 | -14 | -21 | 37* | 4 | 46*
Cc1nc(NC(=O)/C=C/c2ccccc2)n[nH]1 | 19 | 1 | -2 | -20 | -11 | -3 | . | .
CCCOc1ccc(C(=O)C(CN2CCCC2)c2ccccc2)cc1 (centres undefined) | 92* | 6 | 6 | -30 | -47 | 65* | 52* | 99*
O=c1oc2ccc(Cl)cc2nc1/C=C(\O)c1ccco1 | . | 15 | -1 | 1 | -6 | 34* | 9 | 72*
Cc1ccc(SCC(=O)OCC(=O)N2CCN(C(=O)c3ccco3)CC2)c(C)c1 | . | . | . | . | 9 | . | . | .
CN(C)c1ccc(Nc2cc(Cl)ncn2)cc1 | . | . | 7 | -31 | 10 | . | . | .
O=[N+]([O-])c1ccc(Sc2nnnn2-c2ccccc2)nc1 | 94* | 3 | 38* | -3 | -20 | 69* | 29* | 100* | IEC-6 cytotox cf=44*
Cc1cccc(NC(=O)c2cnn3ccccc23)c1C | . | 10 | 2 | -58 | -85 | 28* | 5 | 25*
O=C(NCCCCCCNC(=O)OCCO)OCCO | -10 | 5 | 5 | 9 | -13 | 84* | -5 | 7
Cc1cccc(Nc2nc(N)nc(CCl)n2)c1C | . | 3 | 102* | -22 | 3 | 100* | 5 | 98* | IEC-6 cytotox cf=1
Cc1ccc(C(=O)n2c(N)nc3ccccc32)cc1 | -35 | 21 | 9 | 51 | 81* | 51* | 6 | -1
Cn1cc([N+](=O)[O-])c(C(=O)Nc2cc(Oc3ccccc3)cc([N+](=O)[O-])c2)n1 | 97* | 2 | 23* | -10 | 12 | 26* | 32* | 99* | IEC-6 cytotox cf=19
C=CCNC(=O)/C(C#N)=C/c1c(N2CCN(c3ccc(OC)cc3)CC2)nc2c(C)cccn2c1=O | . | . | -3 | -24 | 7 | . | . | .
c1ccc(-c2nc(-c3ccccn3)no2)cc1 | -64 | 25 | 18 | 26 | -18 | 25* | 29* | 12
CCC(C)n1ncn(-c2ccc(N3CCN(c4ccc(O)cc4)CC3)cc2)c1=O (centres undefined) | 0 | 8 | 4 | 57 | 73* | 33* | 59* | 48*
CCOc1ccc(N2Cc3ccccc3C2)cc1 | -105 | -3 | -4 | -70 | -120 | -2 | . | .
C=CCOC(=O)C1=C(C)NC(SCC)=C(C#N)C1c1ccc(Cl)cc1 (centres undefined) | -10 | -6 | 14 | 6 | 67* | 41* | 9 | 29*
Nc1c(-c2ccccc2)cnn1-c1ccc(C(=O)O)cc1 | -137 | 1 | 0 | -84 | -130 | 53* | -3 | -2
COc1ccc(-n2cc(-c3ccc(Cl)cc3)[nH]c2=S)cc1 | . | -1 | -6 | -42 | -91 | -5 | . | .
O=c1c(Cl)c(Cl)cnn1Cc1nnc(-c2ccc(Cl)cc2)o1 | 77* | -8 | 35* | -3 | -179 | 34* | 66* | 81* | IEC-6 cytotox cf=17
O=C(NC(NC(=S)N1CCOCC1)C(Cl)(Cl)Cl)c1ccc(Cl)cc1 (centres undefined) | 10 | -1 | 24* | 11 | 66* | 30* | 31* | 60* | IEC-6 cytotox cf=31*
CCOc1ccc(Br)cc1CNc1ccc2c(c1)OCCO2 | -5 | 1 | 5 | 4 | -29 | 2 | . | .
O=c1c2ccccc2nc2n1C(CSc1ccccc1)CS2 (centres undefined) | -17 | 1 | 4 | -16 | -12 | -1 | . | .
COc1cc2ncnc(NCc3ccc(C)o3)c2cc1OC | -4 | 3 | 10 | -9 | 14 | 1 | . | .
SMILES | APP transl inh | BaF3 parental | IEC-6 cytotox | KLF5 inhibitor | aSyn 5UTR inh | Ba/F3 V617F tox | BaF3 parental 2 | JAK2V617F conf | others
CCC(C)NC(=O)C1CCN(S(=O)(=O)c2cc([N+](=O)[O-])ccc2Cl)CC1 (centres undefined) | . | 1 | -2 | 10 | -23 | -1 | . | .
COc1ccc(/C=N/NC(=O)c2cccnc2)cc1COc1ccc([N+](=O)[O-])c(C)c1 | . | 18 | 45* | 57 | 98* | 25* | 47* | 93* | IEC-6 cytotox cf=43*
O=C(O)CCC1c2cc3c4cc2OC2Oc5cc6c(cc51)C(CCC(=O)O)c1cc5c7cc1OC(O6)c1cc6cc(c1)Oc1cc(cc(C(=O)O)c1)Oc1cc8cc(c1)C(Oc1cc(c(cc1C5CCC(=O)O)C3CCC(=O)O)OC(O4)c1cc(cc(c1)Oc1cc(cc(C(=O)O)c1)O8)Oc1cc(cc(C(=O)O)c1)Oc1cc(cc2c1)Oc1cc(cc(C(=O)O)c1)O6)O7 (centres undefined) | . | . | . | . | -7 | . | . | .
CC(=O)Cc1cc(O)c2ccccc2c1OC(=O)c1ccccc1 | -7 | -4 | 55* | -12 | -7 | 28* | 28* | 41* | IEC-6 cytotox cf=-9
Cc1ccccc1-c1nc(CS(=O)(=O)CC(=O)N2CCN(C)CC2)c(C)o1 | . | . | -6 | -17 | 0 | . | . | .
O=C1C=CC(=O)N1CCCCCCN1C(=O)C=CC1=O | 95* | -1 | 24* | -5 | . | 72* | 96* | 80* | IEC-6 cytotox cf=2
COc1ccc([N+](=O)[O-])c(S(=O)(=O)c2ccc(Cl)cc2)n1 | . | -7 | 3 | 11 | -23 | 43* | 2 | 70*
Cc1nn2cc(-c3ccccc3)nc2s1 | -114 | 7 | 5 | -65 | -21 | 4 | . | .
N#Cc1c(-c2cccs2)cc(-c2cccs2)[nH]c1=O | . | -2 | -2 | -15 | 0 | -3 | . | .
COc1ccc(C(=O)c2sc(Nc3ccccc3)nc2C)cc1 | . | . | -2 | -15 | -32 | . | . | .
O=C1c2ccc3c4c(ccc(c24)C(=O)N1CCCCO)C(=O)N(CCCCO)C3=O | 28 | 13 | 29* | 10 | 111* | 32* | 79* | 91* | IEC-6 cytotox cf=37*
CC1=CSC2=NC(=O)/C(=C/c3cccc(OC(=O)c4ccco4)c3)C(=N)N12 | 19 | 4 | 2 | 1 | -33 | 34* | -3 | -5
O=C(O)CC(NC(=O)Nc1ccccc1)c1ccc(OC2CCCC2)cc1 (centres undefined) | 2 | 4 | 3 | -4 | -8 | 33* | -4 | -6
CC1CCC(NC(=O)C(NC(=O)c2ccccc2)C(C)C)CC1 (centres undefined) | 3 | 10 | 3 | -27 | 8 | 2 | . | .
COc1ccc(S(=O)(=O)N2CCC(C(=O)Nc3cc(Cl)ccc3N3CCOCC3)CC2)cc1OC | . | . | . | . | 6 | . | . | .
CCOC(=O)c1c(-c2ccc(F)cc2)csc1NC(=O)c1c(-c2ccccc2)noc1C | -7 | 8 | -9 | -36 | 54 | -3 | . | .
Cc1ccc(Cl)cc1N1CCN(CC(=O)NC2CCCc3ccccc32)CC1 (centres undefined) | -8 | 4 | 4 | 1 | -3 | 58* | -1 | 6

Screens deposited in PubChem by several laboratories.
